The results in this text go back to PubChem BioAssay (EPA / NIEHS).

Molecules are shown by their SMILES. Several values for one entry are separate records, joined by “and”; a condition that tells them apart may be missing. Equal entries are not always repeated. Records with an inconclusive call do not appear. Activity calls are given as the source filed them. Rule for the calls: active = hit-call score of the fitted dose curve at least 0.9, where 1 is the maximum; inconclusive = response in the unintended direction; inactive = score below 0.9.

Test [1] in a line: ACEA_AR_agonist_AUC_viability: ACEA Biosciences xCELLigence Real-Time Cell Analysis on Androgen Receptor Agonism for Viability (AID 2283775).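 For AC50: viability read 80 hours after compound addition.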 Summed up:
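Real-time impedance tracking of 22Rv1 growth, readings every 5 min for 5 h then hourly; area-under-curve viability endpoint at 80 hours, relative to DMSO. Compounds at eight concentrations, 1:4 steps, top 100 uM, n = 2.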

Test [2] relates to zebrafish Estrogen Receptor (ESR2B), gene 317733. The test is described as follows: ATG_zfER2b_XSP1: Attagene TRANS-FACTORIAL Multi-Species (XSP1) HepG2 Assay for zebrafish Estrogen Receptor (ESR2B) (AID 2283773). In a few lines:
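HepG2 cells transiently transfected with GAL4-UAS reporter units for chimeric zebrafish ER2b-Gal4, with 3 nM 6-alpha-fluorotestosterone present; reporter mRNA measured 24 h after dosing by RT-PCR and capillary electrophoresis, gain versus DMSO.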

Test [3] relates to frog Estrogen Receptor (ESR2), gene 100174814. Put plainly: ATG_frER2_XSP1: Attagene TRANS-FACTORIAL Multi-Species (XSP1) HepG2 Assay for frog Estrogen Receptor (ESR2) (AID 2283774). In a few lines: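 HepG2 cells transiently transfected with GAL4-UAS reporter units expressing chimeric frog ER-Gal4; 3 nM 6-alpha-fluorotestosterone present. After 24 h dosing, reporter mRNA quantified by RT-PCR and capillary electrophoresis; gain-of-signal fitted relative to DMSO.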

Test [4] has as its system frog Estrogen Receptor (ESR1), gene 398734. The test is described as follows: ATG_frER1_XSP1: Attagene TRANS-FACTORIAL Multi-Species (XSP1) HepG2 Assay for frog Estrogen Receptor (ESR1) (AID 2283777). Summed up: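 HepG2 cells transiently transfected with frog ER–GAL4 chimera and GAL4-UAS reporter, with 3 nM 6-alpha-fluorotestosterone present; 24 h dosing, reporter mRNA quantified by RT-PCR and capillary electrophoresis, gain of signal versus DMSO.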

For test [5], the system named is zebrafish Estrogen Receptor (ESR2A), gene 317734. Put plainly: ATG_zfER2a_XSP1: Attagene TRANS-FACTORIAL Multi-Species (XSP1) HepG2 Assay for zebrafish Estrogen Receptor (ESR2A) (AID 2283778). The protocol:
ATG_XSP1_multi-species_TRANS is a cell-based, multiplexed assay created by modifying the existing Attagene TRANS-FACTORIAL system to include a panel of nuclear receptors from some or all the following species: human (Homo sapiens), mouse (Mus musculus), frog (Xenopus laevis), zebrafish (Danio rerio), chicken (Gallus gallus), and turtle (Chrysemys picta). The […] format uses HepG2, a human liver cell line, with measurements taken at 24 hours after chemical dosing in a 24-well plate. Xsp1 included 3 nM 6-alpha-fluorotestosterone to partially stimulate the androgen receptor.ATG_zfER2a_XSP1 is one of 29 assay components measured or calculated from the ATG_XSP1_multi-species_TRANS assay. It is designed to make measurements of mRNA induction, a form of inducible reporter, as detected with fluorescence intensity signals by Reverse transcription polymerase chain reaction (RT-PCR) and Capillary electrophoresis technology.The assay endpoint ATG_zfER2a_XSP1 was analyzed in the positive analysis fitting direction relative to DMSO as the negative control and baseline of activity. Using a type of inducible reporter, measures of mRNA for gain-of-signal activity can be used to understand the reporter gene at the transcription factor-level as they relate to the gene ER. Furthermore, this assay endpoint can be referred to as a primary readout, because this assay has produced multiple assay endpoints where this one serves a reporter gene function. To generalize the intended target to other relatable targets, this assay endpoint is annotated to the nuclear receptor intended target family, where the subfamily is steroidal.
Human liver HepG2 cells are transiently transfected with multiple reporter transcription units (MRTUs) in 6-well plates using FuGene 6 reagent (Roche; 3 ml FuGene/1 mg DNA). The MRTU constructs are regulated by a cis-regulating element (promoter). […] A major difference between the CIS and TRANS system is that in CIS activities of endogenous TFs are measured, whereas the TRANS assay evaluates changes in activities of exogenous, chimeric NR-Gal4 proteins. […] At the end of 24 hour incubation, total RNA was isolated using TriZol reagent (Invitrogen). The isolated RNA is then reverse-transcribed using oligo(dT) primer and Mo-MLV reverse transcriptase (Invitrogen) with DNAse I (Ambion) treatment for 30 min. The one-tenth of the produced cDNA was amplified by PCR using Taq DNA polymerase (Invitrogen) and two reporter sequence-specific primers. The PCR products were fluorescently labeled by primer extension with 6-arboxyfluorescein (6-FAM) 5'-labeled reporter sequence-specific primer (2 min at 95 C, 20 s at 68 C and 10 min at 72 C) and these products were digested with 5U of HpaI (New England Biolabs) for 2h at 37 C. The fragments were purified using Qiaquick PCR columns (Qiagen), analyzed on an ABI 3130xL genetic analyzer (Applied Biosystems) with peak positions identified by using a set of X-rhodamine (ROX)-labeled MapMarker1000 molecular weight standards (BioVentures). The raw capillary electrophoresis data was processed using Attagraph software (Attagene).

The target of test [6] is chicken Estrogen Receptor (ESR1), ESR1 (gene 396099) (UniProt P06212). The test is described as follows: ATG_chERa_XSP1: Attagene TRANS-FACTORIAL Multi-Species (XSP1) HepG2 Assay for chicken Estrogen Receptor (ESR1) (AID 2283779). Summed up: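 HepG2 cells transiently transfected with GAL4-UAS reporter units for chimeric chicken ERα-Gal4, dosed 24 h with 3 nM 6-alpha-fluorotestosterone present. Reporter mRNA by RT-PCR and capillary electrophoresis; gain-of-signal fit versus DMSO.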
Sequence of chicken Estrogen Receptor (ESR1), ESR1 (gene 396099) (P06212 whole entry, looked up, the tested form may be a part): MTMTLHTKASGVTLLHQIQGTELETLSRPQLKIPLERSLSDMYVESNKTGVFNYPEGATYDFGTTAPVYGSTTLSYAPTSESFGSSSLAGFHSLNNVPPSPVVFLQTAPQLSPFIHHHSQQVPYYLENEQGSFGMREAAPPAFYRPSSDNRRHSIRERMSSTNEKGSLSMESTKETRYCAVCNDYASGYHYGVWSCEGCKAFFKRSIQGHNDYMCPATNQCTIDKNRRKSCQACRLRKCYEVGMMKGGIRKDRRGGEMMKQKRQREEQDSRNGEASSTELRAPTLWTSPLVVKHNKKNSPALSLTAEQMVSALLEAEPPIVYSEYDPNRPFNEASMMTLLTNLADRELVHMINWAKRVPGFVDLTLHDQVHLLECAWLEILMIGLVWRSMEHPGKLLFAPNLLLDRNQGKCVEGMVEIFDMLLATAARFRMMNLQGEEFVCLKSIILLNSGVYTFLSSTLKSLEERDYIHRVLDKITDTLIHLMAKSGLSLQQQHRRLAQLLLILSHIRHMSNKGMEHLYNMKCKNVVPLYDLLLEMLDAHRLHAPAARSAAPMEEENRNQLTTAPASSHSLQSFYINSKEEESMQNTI

Test [7] concerns the target Estrogen receptor (Homo sapiens) (UniProt P03372). The test is described as follows: ATG_hERa_XSP1: Attagene TRANS-FACTORIAL Multi-Species (XSP1) HepG2 Assay for human Estrogen Receptor (ESR1) (AID 2283780). In a few lines: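 HepG2 cells transiently transfected with GAL4-UAS reporter units and chimeric NR-Gal4 constructs; 24 h after dosing, reporter mRNA quantified by RT-PCR and capillary electrophoresis. Medium contained 3 nM 6-alpha-fluorotestosterone; activity fitted as gain-of-signal versus DMSO.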

Test [8] relates to turtle Estrogen Receptor (ESR1), gene 101933533. Put plainly: ATG_trERa_XSP1: Attagene TRANS-FACTORIAL Multi-Species (XSP1) HepG2 Assay for turtle Estrogen Receptor (ESR1) (AID 2283781). Summed up: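 Turtle ERa as a GAL4 chimera in transiently transfected HepG2 cells; reporter mRNA quantified 24 h after dosing by RT-PCR and capillary electrophoresis. 3 nM 6-alpha-fluorotestosterone present; gain of signal versus DMSO.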

In test [9] the target is AR (gene 367) (UniProt P10275). Put plainly: ACEA_AR_agonist_80hr: ACEA Biosciences xCELLigence Real-Time Cell Analysis on Androgen Receptor Agonism for Proliferation (AID 2283783).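 Note: hits increase impedance growth signal above DMSO baseline.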 Summed up:
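Proliferation of 22Rv1 prostate cancer cells tracked by electrical impedance, endpoint taken at 80 hours after dosing. Eight-point 1:4 dilutions from 100 uM maximum final, duplicate; testosterone and MG132 as positive controls, assay media as negative.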

A short description of test [10]: ACEA_AR_antagonist_AUC_viability: ACEA Biosciences xCELLigence Real-Time Cell Analysis on Androgen Receptor Antagonism for Viability (AID 2283776).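 Note: 22Rv1 human prostate cancer cells growing on impedance electrode plates; hits lower the growth signal relative to DMSO meaning cytotoxicity.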 In a few lines:
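Impedance read-out (RT-CES): area under growth curve at 80 h post-dose, loss of signal scored vs DMSO baseline. 22Rv1 cells; 8-pt 1:4 series, top 100 uM final, ≤0.5% DMSO; biological duplicate.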

Sequence of AR (gene 367) (P10275 whole entry, looked up): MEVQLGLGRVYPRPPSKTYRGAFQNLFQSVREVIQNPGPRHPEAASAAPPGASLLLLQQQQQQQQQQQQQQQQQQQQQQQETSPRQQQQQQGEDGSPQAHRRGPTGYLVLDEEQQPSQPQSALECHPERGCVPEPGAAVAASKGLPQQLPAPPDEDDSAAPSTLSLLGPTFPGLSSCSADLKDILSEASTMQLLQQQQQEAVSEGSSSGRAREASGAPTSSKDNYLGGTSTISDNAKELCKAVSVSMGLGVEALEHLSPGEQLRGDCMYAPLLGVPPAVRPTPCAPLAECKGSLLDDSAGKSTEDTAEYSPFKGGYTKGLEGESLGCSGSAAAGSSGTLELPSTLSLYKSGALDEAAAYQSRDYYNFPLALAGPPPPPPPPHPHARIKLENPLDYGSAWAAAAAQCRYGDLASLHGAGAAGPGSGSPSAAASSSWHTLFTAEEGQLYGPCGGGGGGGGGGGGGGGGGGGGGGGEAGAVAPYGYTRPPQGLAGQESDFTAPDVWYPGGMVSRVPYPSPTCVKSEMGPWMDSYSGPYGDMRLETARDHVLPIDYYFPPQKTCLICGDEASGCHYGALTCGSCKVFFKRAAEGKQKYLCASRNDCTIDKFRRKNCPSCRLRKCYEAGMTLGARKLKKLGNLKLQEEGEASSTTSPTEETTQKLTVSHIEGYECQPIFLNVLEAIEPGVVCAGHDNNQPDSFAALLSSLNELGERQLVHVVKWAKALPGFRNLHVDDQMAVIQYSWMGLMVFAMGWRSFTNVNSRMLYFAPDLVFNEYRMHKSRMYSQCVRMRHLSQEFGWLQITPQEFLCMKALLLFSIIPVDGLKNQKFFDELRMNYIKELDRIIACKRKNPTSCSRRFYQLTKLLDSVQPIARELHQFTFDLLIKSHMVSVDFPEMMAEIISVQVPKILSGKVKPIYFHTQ
Sequence of Estrogen receptor (Homo sapiens) (P03372 whole entry, looked up, the tested form may be a part): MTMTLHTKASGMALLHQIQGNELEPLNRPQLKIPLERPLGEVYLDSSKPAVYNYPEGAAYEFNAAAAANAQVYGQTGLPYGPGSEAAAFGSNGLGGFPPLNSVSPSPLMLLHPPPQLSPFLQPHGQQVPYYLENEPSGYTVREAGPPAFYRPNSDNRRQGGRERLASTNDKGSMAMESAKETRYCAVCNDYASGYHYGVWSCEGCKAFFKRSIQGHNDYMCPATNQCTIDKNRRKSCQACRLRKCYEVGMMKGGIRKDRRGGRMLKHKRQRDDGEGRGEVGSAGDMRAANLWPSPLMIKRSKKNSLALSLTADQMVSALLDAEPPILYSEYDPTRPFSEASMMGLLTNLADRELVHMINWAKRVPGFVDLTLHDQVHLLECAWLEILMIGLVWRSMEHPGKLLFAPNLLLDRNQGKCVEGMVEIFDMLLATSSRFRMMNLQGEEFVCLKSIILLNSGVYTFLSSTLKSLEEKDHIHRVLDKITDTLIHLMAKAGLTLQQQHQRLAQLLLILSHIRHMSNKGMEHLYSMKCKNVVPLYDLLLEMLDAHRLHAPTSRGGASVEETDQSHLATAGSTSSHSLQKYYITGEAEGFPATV

Consider `CC(C)C(=O)OCC(C)(C)C(OC(=O)C(C)C)C(C)C` (centres undefined), for which the AC50 in test [1] was 75 µM (active).
Consider `C[C@]12CCC(=O)C=C1CC[C@@H]1[C@@H]2CC[C@]2(C)C(=O)CC[C@@H]12`, for which the AC50 was 15.4 nM (active) and 14.6 nM (active) in test [2]; 69 nM (active) and 15.3 nM (active) in [3]; 13 nM (active) and 15.4 nM (active) in [4]; 17.5 nM (active) and 13.2 nM (active) in test [5]; 6.69 nM (active) and 4.53 nM (active) in test [6]; 0.00335 µM (active) in [7]. Also, the AC50 in test [8] was 4.61 nM (active) and 4.8 nM (active).
On to `CCCCCCCCCC[N+](C)(C)CCCCCCCCCC`, for which the AC50 in test [1] was 3.81 µM (active).
With `CCC(C)(CC)c1cc(NC(=O)c2c(OC)cccc2OC)on1`, in [1], the outcome was inactive.
Still for that read-out and setting: the result for `C1CC2OC2CC1C1CO1` (centres undefined) reads “inactive”.
`COc1ccc(O)c(C(C)(C)C)c1`: the AC50 in [1] was 81.3 µM (active).
For `O=C(N[C@H]1CN2CCC1CC2)c1cc2ccoc2cn1`, the result in [1] and in test [9] was inactive.
With `Oc1ccc(Cl)cc1Cl`, the call in [1] and in test [10] was inactive.
Regarding `CCCCCCCCCc1ccc(O)cc1`, the concentration at half-maximal activity (AC50) in test [1] was 22.9 µM (active); in test [10] it was 19.1 µM (active).
The corresponding values for `O=C(O)C(F)(F)C(F)(F)C(F)(F)C(F)(F)C(F)(F)C(F)(F)C(F)(F)C(F)(F)C(F)(F)F` are 71.7 µM (active) and 67.3 µM (active).
In the case of `CCOC(=O)C(O)(c1ccc(Cl)cc1)c1ccc(Cl)cc1`, the values for the AC50 in test [1] and in test [10] were 79.6 µM (active) and 19.6 µM (active), respectively. In test [9], the result was inactive.
In the case of `c1cc2ccc3cccc4ccc(c1)c2c34`, the outcome in test [1] was inactive.
`CCSC(=O)N(CC)C1CCCCC1`: the outcome in test [10] was inactive.
As to `Cc1ccccc1CO[C@@H]1C[C@@]2(C(C)C)CC[C@]1(C)O2`, the AC50 in test [1] is 76.7 µM (active). The compound was called inactive in test [9].
As for `CCNc1nc(NC(C)C)nc(SC)n1`, the outcome in test [1] and in test [9] was inactive.
As for `C=CC(=O)NCNC(=O)C=C`, the outcome in [1] and in [9] was inactive.
For `Nn1cnnc1`, the call in [10] was inactive.
For `CCCCCCOC(=O)c1ccccc1C(=O)OCCCCCC`, the AC50 in [1] was 43.5 µM (active).
In the case of `O=C(NC(=O)c1c(F)cccc1F)Nc1cc(Cl)c(OC(F)(F)C(F)F)c(Cl)c1`, the AC50 in test [1] was 50 µM (active). For the same compound, the result in test [9] was inactive.
As to `CCCN(CCC)N=O`, the result in test [1] and in test [10] was inactive.
As for `CN(C)CCO`, the compound was classed as inactive in test [1] and in test [10].
With `Cc1ccc(O)c(C)c1`, the compound was classed as inactive in test [1] and in [10].
Take `Cc1cc(-c2ccc(N)c(C)c2)ccc1N`: the result in test [1] was inactive. In addition, in test [10], the AC50 is 7.2 µM (active) and 2.03 µM (active).
In the case of `Cc1cccc([N+](=O)[O-])c1`, the outcome in test [1] was inactive.
Regarding `O=NN(c1ccccc1)c1ccccc1`, the call in test [1] and in [10] was inactive.
On to `O=C(O)C(F)(F)C(F)(F)C(F)(F)C(F)(F)C(F)(F)F`, for which, in test [10], the compound was classed as inactive.
For the compound `OCC(O)CO`, the compound was called inactive in test [1] and in [10].
As for `CCCCCCCCOC(=O)c1ccccc1C(=O)OCCCCCCCC`, the result in test [1] and in test [9] was inactive.
Consider `Clc1ccc(Cl)cc1`, for which the result in [1] and in test [10] was inactive.
For the compound `CC(c1ccc(O)cc1)(c1ccc(O)cc1)c1ccc(O)cc1`, the figures for the AC50 in test [1] and in [10] were 17.8 µM (active) and 14.6 µM (active), respectively.
In the case of `CCC(=O)O[C@H]1CC[C@H]2[C@@H]3CCC4=CC(=O)CC[C@]4(C)[C@H]3CC[C@]12C`, the AC50 in test [9] was 0.207 nM (active) and 0.285 nM (active) and 0.61 nM (active).
Regarding `ClC1=C(Cl)[C@]2(Cl)[C@@H]3[C@@H]4C[C@@H]([C@H]5O[C@@H]45)[C@@H]3[C@@]1(Cl)C2(Cl)Cl`, the AC50 in [1] and in [10] was 50 µM (active) each time.
As to `Sc1ccccc1`, the outcome in test [1] and in [10] was inactive.
`Oc1c(Cl)c(Cl)c(Cl)c(Cl)c1Cl`: the values for the AC50 in test [1] and in test [10] were 15.2 µM (active) and 29.5 µM (active), respectively.
Consider `CN(C)c1nc(=O)n(C2CCCCC2)c(=O)n1C`, for which, in test [1], the compound was classed as inactive.
As to `CO/C=C(/C(=O)OC)c1ccccc1COc1cccc(C(F)(F)F)n1`, in [1], the AC50 was 50 µM (active).

The term AC50 denotes the concentration at which the activity in the assay is half-maximal.
